PubChem BioAssay AID602393 (Broad Institute, 2012)
The whole screen tested about 350,000 compounds, of which about 7,000 (2%) were called active. The list comes from a sample in which actives are over-represented; it also holds similar structures and randomly drawn compounds. Unmarked numbers belong to inactive results. Cut-off read from the data, not from the text of the source: active = activation above about 40%; inconclusive = no clear call, values can overlap the other calls; inactive = below that.

Assay: raisers of Bmi1 knock-in reporter signal – mouse ES cells, Bmi1 luciferase knock-in, single point, esBAF inhibitor project, primary screen (AID 602393);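 note: 0% = median of the plate's neutral control wells and 100% = double that signal; a rise in the Bmi1 reporter signal indicates esBAF inhibition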
Settings: 24 h, at 12.5 µM, hits give high values, 100% = twice the neutral-well signal
`O=C(COC(=O)c1ccc(F)cc1)Nc1ccc2c(c1)OCO2` showed a reporter increase of 1.17%.
For `C[C@H]1CN([C@@H](C)CO)S(=O)(=O)c2ccc(-c3ccncc3)cc2O[C@@H]1CN(C)C(=O)CC1CC1`, the reporter increase was -3.03%.
Molecule `CC(=O)c1c(C)[nH]c(C(=O)OCC(=O)Nc2c(C)cccc2C)c1C` has a reporter increase of -23.7%.
In the case of `C[C@@H]1CN([C@H](C)CO)C(=O)c2c(c3ccccc3n2C)-c2ccccc2CO[C@H]1CN(C)C(=O)c1ccncc1`, the reporter increase is reported as 1.87%.
Work on `CCc1nnc(NC(=O)c2cc(S(=O)(=O)N3CCCCC3)ccc2C)s1` yielded a reporter increase of 8.45%.
`NS(=O)(=O)c1ccc(CCNC(=O)c2ccc(Cl)cc2[N+](=O)[O-])cc1` showed a reporter increase of 0.338%.
For `CCCNC(=O)N1C[C@H](O)COC[C@H]2O[C@@H](CC(=O)NCc3ccncn3)CC[C@@H]21`, the reporter increase was -2.02%.
For `C[C@@H]1CN([C@@H](C)CO)C(=O)CCCn2cc(nn2)CO[C@@H]1CN(C)Cc1ccccc1C(=O)O`, the reporter increase was -3.04%.
In the case of `CCN1[C@@H]2c3cccc(=O)n3C[C@H]1[C@H](CO)[C@H]2C(=O)NC1Cc2ccccc2C1`, the reporter increase is reported as -2%.
For `Cc1cccc(N=Nc2c(O)[nH]c3ccc(F)cc23)c1`, the reporter increase was 72.6% (active).
For `Fc1ccc2cnc(-c3ccccc3)cc2c1`, the reporter increase was 58.8% (active).
In the case of `O=C(NC(=S)NC1CCCCC1)c1ccc(Cl)cc1`, the reporter increase is reported as 92.1% (active).
Molecule `C[C@@H]1CN([C@@H](C)CO)C(=O)Cc2cc(NS(=O)(=O)c3ccc(F)cc3)ccc2O[C@@H]1CN(C)S(=O)(=O)c1cccs1` has a reporter increase of 4.77%.
Work on `Cc1ccccc1S(=O)(=O)NCC[C@@H]1CC[C@@H](NS(=O)(=O)c2ccccc2C)[C@@H](CO)O1` yielded a reporter increase of 2.87%.
Molecule `Cc1ccn2c(-c3csc(Nc4ccc(C(=O)O)cc4)n3)c(C)nc2c1` has a reporter increase of 3.65%.
In the case of `O=C(Nc1cccc2ccccc12)c1[nH]c(-c2ccccc2)c2c1C(=O)N(C1CC1)C2=O`, the reporter increase is reported as -8.26%.
In the case of `O=C(C[C@H]1CC[C@@H](NC(=O)c2ccncc2)[C@@H](CO)O1)Nc1ccccc1`, the reporter increase is reported as -0.301%.
Molecule `C[C@@H]1CN([C@H](C)CO)C(=O)c2cc(NC(=O)CCCN(C)C)ccc2O[C@@H](C)CCCCO[C@@H]1CN(C)Cc1ccncc1` has a reporter increase of 1.15%.
With `COc1ccc(C2CC(c3ccc([N+](=O)[O-])cc3)=NN2C(C)=O)cc1` (stereo unspecified) the reporter increase was 71.3% (active).
In the case of `COc1ccccc1CSc1nc2ccccc2[nH]1`, the reporter increase is reported as 69.6% (active).
Molecule `Cn1c(COc2ccc(Cl)cc2)nc2ccccc2c1=O` has a reporter increase of 12.6%.
For `COc1ccc(C(=O)NC(=S)NNC(=O)CCc2ccccc2)cc1`, the reporter increase was 50.7% (active).
With `CCCNC(=O)N1C[C@@H](O)COC[C@H]2O[C@H](CC(=O)N3CCC(Cc4ccccc4)CC3)CC[C@@H]21` the reporter increase was 8.61%.
Work on `C/C=C/c1ccc([C@H]2[C@@H](CO)N(C(C)=O)[C@H]2CNC(=O)c2ccncc2)cc1` yielded a reporter increase of 2.82%.
Work on `Fc1ccc2nc(Nc3nc4c(s3)CCCC4)sc2c1` yielded a reporter increase of 28.9%.
With `COc1ccccc1-c1cn(CC[C@H]2CC[C@H](NC(=O)C3CCOCC3)[C@@H](CO)O2)nn1` the reporter increase was 0.605%.
`NS(=O)(=O)c1ccc(NS(=O)(=O)/C=C/c2ccccc2)cc1` showed a reporter increase of -2.76%.
In the case of `CCc1ccc(NC(=O)N2CCc3ccccc3C2)cc1`, the reporter increase is reported as 60.4% (active).
Molecule `Cc1ccc(OCC(=O)NCCCNC(=O)c2cccnc2)cc1C` has a reporter increase of -1.38%.
`COCC(=O)Nc1ccc2c(c1)C(=O)N(C)C[C@H](OC)[C@@H](C)CN(CC1CC1)[C@@H](C)CO2` showed a reporter increase of -0.99%.
In the case of `CC(=O)c1c(C)[nH]c(C(=O)COC(=O)c2cccs2)c1C`, the reporter increase is reported as 48.6% (active).
For `COc1ccc(/C=C/C(=O)c2c(O)cc(OC)cc2OC)cc1`, the reporter increase was 46.9% (active).
Work on `CN1CCN(C(=O)C[C@@H]2CC[C@@H]3[C@H](COC[C@@H](O)CN3Cc3cccc(F)c3)O2)CC1` yielded a reporter increase of 0.727%.
Molecule `O=C(Nc1ccccc1)c1ccc2nsnc2c1` has a reporter increase of 28.4%.
In the case of `C[C@@H](NC(=O)C[C@H]1C[C@H]2c3cc(NC(=O)Nc4ccccc4F)ccc3O[C@H]2[C@@H](CO)O1)c1ccccc1`, the reporter increase is reported as 2.95%.
With `O=C(CN1CCOCC1)N[C@@H]1CC[C@@H](CCn2cc(C3CCCCC3)nn2)O[C@@H]1CO` the reporter increase was -5.48%.
In the case of `Cc1ccc2cc(/C=N/Nc3ccc(C(=O)O)cc3)c(Cl)nc2c1`, the reporter increase is reported as 63.2% (active).
Molecule `O=C([C@@H]1[C@@H](CO)[C@@H]2Cn3c(ccc(C4=CCCC4)c3=O)[C@H]1N2C(=O)c1ccncc1)N1CCCCC1` has a reporter increase of -2.02%.
With `CC(Cc1cccs1)NC(=O)NC1CCCCC1` (stereo unspecified) the reporter increase was 17.1%.
In the case of `COCC(=O)N(C)C[C@H]1Oc2ncc(-c3cccc(OC)c3)cc2C(=O)N([C@H](C)CO)C[C@H]1C`, the reporter increase is reported as -0.645%.
With `O=C(NCCC1CCCCN1S(=O)(=O)c1ccccc1)C(=O)NCC1CCCO1` (stereo unspecified) the reporter increase was -3.85%.
For `O=C(Nc1cccc([N+](=O)[O-])c1)Nn1cnnc1`, the reporter increase was 9.77%.
For `COc1ccc2oc(=O)cc(-c3cc4ccccc4o3)c2c1`, the reporter increase was -2.86%.
Molecule `CS(=O)(=O)Nc1cccc(C2=NN(S(=O)(=O)c3ccccc3)C(c3cccs3)C2)c1` (stereo unspecified) has a reporter increase of -7.36%.
Molecule `COC(=O)C[C@@H]1CC[C@@H]2[C@H](COc3ccc(NC(=O)c4ccccc4OC)cc3C(=O)N2C)O1` has a reporter increase of -4.7%.
`C[C@@H]1CCCCO[C@@H](CN(C)C(=O)Cc2ccccc2)[C@H](C)CN([C@@H](C)CO)C(=O)c2cc(NC(=O)Nc3ccc(F)cc3)ccc2O1` gave a reporter increase of 1.88%.
`C[C@@H]1CN([C@@H](C)CO)C(=O)c2cc(NS(=O)(=O)c3ccccc3)ccc2O[C@@H](C)CCCCO[C@@H]1CN(C)S(=O)(=O)c1cccs1` gave a reporter increase of 6.97%.
Molecule `CCOc1ccccc1/C=N/Nc1nc2ccccc2o1` has a reporter increase of 25.5%.
Work on `COc1cccc(C(=O)Nc2ccc3nc4n(c(=O)c3c2)CCCCC4)c1` yielded a reporter increase of 38.2%.
`CCNC(=O)C[C@@H]1CC[C@H](NC(=O)C2CCC2)[C@@H](CO)O1` showed a reporter increase of 4.25%.
In the case of `O=C(N/N=C/c1c[nH]c2ccccc12)c1ccccc1O`, the reporter increase is reported as 51.9% (active).
